Assay results from PubChem BioAssay (NCI).
About 83,000 compounds went through this panel and 20% of them were active in at least one assay; those are over-represented in the sample as a whole.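 96-well plates, one dose, 48 hours. Percent growth reported; active if below 10.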 Unmarked numbers belong to inactive results. Active and inactive are the calls of the source.

Columns and labels:
Assay in all cases: NCI-60 one-dose screen, 48 h (100 = growth as untreated, 0 = no growth, -100 = all killed)
Conditions in all cases: 10 µM unless noted
SK-MEL-2 melanoma = tested on: SK-MEL-2 melanoma
EKVX NSCLC = tested on: EKVX NSCLC
SN12C renal = tested on: SN12C renal
UO-31 renal = tested on: UO-31 renal
TK-10 renal = tested on: TK-10 renal
ACHN renal = tested on: ACHN renal
CAKI-1 renal = tested on: CAKI-1 renal
A498 renal = tested on: A498 renal
CCRF-CEM leukemia = tested on: CCRF-CEM leukemia
MOLT-4 leukemia = tested on: MOLT-4 leukemia
SR leukemia = tested on: SR leukemia
RPMI-8226 leukemia = tested on: RPMI-8226 leukemia
OVCAR-8 ovarian = tested on: OVCAR-8 ovarian
OVCAR-5 ovarian = tested on: OVCAR-5 ovarian
OVCAR-4 ovarian = tested on: OVCAR-4 ovarian
SK-OV-3 ovarian = tested on: SK-OV-3 ovarian
IGROV1 ovarian = tested on: IGROV1 ovarian
OVCAR-3 ovarian = tested on: OVCAR-3 ovarian
HS 578T breast = tested on: HS 578T breast
NCI/ADR-RES ovarian = tested on: NCI/ADR-RES ovarian

SMILES | growth (SK-MEL-2 melanoma) | growth (EKVX NSCLC) | growth (SN12C renal) | growth (UO-31 renal) | growth (TK-10 renal) | growth (ACHN renal) | growth (CAKI-1 renal) | growth (A498 renal) | growth (CCRF-CEM leukemia) | growth (MOLT-4 leukemia) | growth (SR leukemia) | growth (RPMI-8226 leukemia) | growth (OVCAR-8 ovarian) | growth (OVCAR-5 ovarian) | growth (OVCAR-4 ovarian) | growth (SK-OV-3 ovarian) | growth (IGROV1 ovarian) | growth (OVCAR-3 ovarian) | growth (HS 578T breast) | growth (NCI/ADR-RES ovarian)
N#C/C(=C\c1cn(Cc2ccccc2)c2ccccc12)C(=O)Nc1ncc(Cc2ccccc2Cl)s1 | 35.9% | 28.7% | 18.1% | -34.3% (active) | 6.29% (active) | -58.4% (active) | -11.4% (active) | -13.3% (active) | 37% | 61% | 8.65% (active) | 67.6% | 6.09% (active) | -2.57% (active) | -74.6% (active) | 9.54% (active) | 9.54% (active) | -19.1% (active) | 21.7% | 15%
O=C1Nc2ccccc2/C1=C\c1c[nH]c2ccc(Br)cc12 | 66.8% | 79.5% | 84.9% | 46% | 75.3% | 53.6% | 55% | 108% | 66.1% | 62.1% | 72.4% | 73.9% | 79.8% | 80.4% | 54.7% | 66.5% | 61.5% | 72.5% | 82.7% | 57.7%
CCN(CC)CCCN1C(=O)c2c(c(C)c3c(oc4ccc(O)cc43)c2C)C1=O | 94.7% | 101% | 63.4% | 63.7% | -27.4% (active) | 25.9% | 82.4% | 94.8% | -19.7% (active) | 83.2% | 19.1% | -15.7% (active) | -31.8% (active) | 103% | -35.5% (active) | 109% | 75.2% | 55.7% | 81.2% | -62.9% (active)
Cc1cc2c(cc1C)N(C(=O)CCl)CC(=O)N2 | 63.2% | 119% | 39.2% | 78.3% | 44.5% | -8.11% (active) | 103% | 82.9% | -19.9% (active) | 17.1% | -8.95% (active) | 37.5% | 61.6% | 96.8% | 60.6% | 68.9% | 43.1% | 6.17% (active) | 72.9% | 62.4%
CCOC(=O)C1=C(C)C(Cl)=N/C1=C\c1[nH]c(Cl)c(C)c1C(=O)OCC | 109% | 99.5% | 100% | 86.5% | 109% | 107% | 94.5% | 104% | 51.9% | 80.3% | 86.3% | 65.1% | 99.1% | 124% | 95.4% | 81.8% | 112% | 116% | 103% | 104%
CS(=O)(=O)c1ccc(NC(=O)c2ccccc2)nc1 | 109% | 109% | 99.1% | 99.9% | 93.5% | 111% | 106% | 92.3% | 74.7% | 71.3% | 76.8% | 100% | 107% | 108% | 115% | 94.1% | 111% | 110% | 98.1% | 110%
O=[N+]([O-])c1ccc(-c2cn3nc(-c4c[nH]c5ccccc45)sc3n2)cc1 | 109% | 91.2% | 91.9% | 72.8% | 102% | 96.8% | 91% | 85.9% | 90.2% | 88.6% | 92.2% | 93.1% | 104% | 96.9% | 88% | 88.3% | 89% | 109% | 99.9% | 99.3%
C=C1C(=O)O[C@H]2[C@H]1CC/C(COC(=O)/C=C\C(=O)NCc1ccc(Cn3c(=O)sn(CCCCC)c3=O)cc1)=C\CC[C@@]1(C)O[C@@H]21 | 87.6% | 98% | 71% | 60.7% | 57.4% | 46.9% | 66.6% | 100% | 4.56% (active) | 18% | 59.7% | 8.85% (active) | 84.5% | 89% | 84.6% | 111% | 58% | 36% | 98.2% | 98.8%
C=C(CNCCO)[C@@H]1CC[C@]2(CO)CC[C@]3(C)[C@H](CC[C@@H]4[C@@]5(C)CCC(N)C(C)(C)[C@@H]5CC[C@]43C)[C@@H]12 (stereo not given in full) | -29.2% (active) | 72% | 71.7% | 81.7% | 68.9% | 97.5% | 54.1% | 81.7% | 1.11% (active) | 8.81% (active) | -23.1% (active) | -35.3% (active) | 36.8% | 81.6% | 64.6% | 95.2% | 65.3% | 69.4% | 51% | 94.8%
COc1ccc(/C=C2\COc3ccc(O)cc3C2=O)cc1 | 109% | 105% | 92.5% | 72.7% | 104% | 98.9% | 89.4% | 110% | 3.13% (active) | 74.5% | 15.8% | -0.495% (active) | 95.3% | 102% | 104% | 128% | 99.6% | 114% | 104% | 98.5%
Cn1cc(-c2csc(-c3c[nH]c4ccc(F)cc34)n2)c2ccnc(Cl)c21 | 104% | 65.6% | 73.6% | 53% | 69.8% | 51% | 69.8% | 42.5% | 50.5% | 64.9% | 44.4% | 52.9% | 80.5% | 127% | 47.2% | 74.3% | 70.5% | 73.4% | 74.3% | 71.4%
S=c1[nH]c(=S)c2c(-c3ccccc3)c(-c3ccccc3)oc2[nH]1 | 99.6% | 103% | 95.3% | 81.6% | 124% | 106% | 101% | 70.9% | 114% | 101% | 94.2% | 107% | 110% | 95.2% | 95.2% | 103% | 99.6% | 105% | 104% | 103%
COc1cccc(CNc2c3ccccc3nc3ccccc23)c1 | 67.9% | 51.8% | 37.9% | 27% | 51.7% | 19.1% | 35.7% | 3.65% (active) | 30.2% | 6.41% (active) | 8.36% (active) | 16.7% | 31.9% | 45.9% | 43.6% | 54.7% | 28.3% | 54.8% | 55.6% | 37.5%
Nc1[nH]n2cc(-c3ccc(F)cc3)nc2c1N=Nc1ccc(S(N)(=O)=O)cc1 | 70.1% | 108% | 68.9% | 58.3% | 83.8% | 52.3% | 47.4% | 40.1% | 66.6% | 85.8% | 66.5% | 73.2% | 79% | 90.7% | 80.9% | 73.9% | 61.9% | 78.7% | 66.8% | 105%
Cn1cc(-c2ccc(-c3cn(C)c4ccc(Cl)cc34)[nH]2)c2cc(Cl)ccc21 | -18.9% (active) | -89.2% (active) | 7.64% (active) | -93.1% (active) | -28.7% (active) | -100% (active) | 4.42% (active) | 48.6% | -12.9% (active) | 19.1% | -13% (active) | 7.74% (active) | -5.8% (active) | -14.1% (active) | -57.7% (active) | -53.5% (active) | -45.9% (active) | -84% (active) | -28.6% (active) | -22.5% (active)
